Reference: article PMC6212790, “How bacterial xenogeneic silencer rok distinguishes foreign from self DNA in its resident genome”
Over roughly 33,000 sequences, “e-score” has its median near -0.038; the highest 2% begin near 0.33. The sample holds the highest values, similar sequences and a random draw of the others, so the mix is not that of the screen.

Each sequence was assayed against T1, GST-Rok-C97-191 (Bacillus subtilis subsp. subtilis str. …, UniProt O34857 97-191) (assay: protein binding microarray; Rok is a gene silencer of Bacillus subtilis; high values mean tight binding). Details: protein: recombinant; tags: GST (pTH5325, pDEST15-Magic modified); dsDNA, one strand shown.
T1 sequence: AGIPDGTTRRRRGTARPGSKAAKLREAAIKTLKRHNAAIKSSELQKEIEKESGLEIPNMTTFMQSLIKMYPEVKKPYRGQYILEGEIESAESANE
In short: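 Each has a 25-mer constant primer and a 35-mer variable part from a de Bruijn sequence of order 10, covering every non-palindromic 8-mer at least 32 times (palindromic 16). Preference for each 8-mer is given as a rank-based, unitless enrichment score (E-score). Its range runs from 0.5 (most favored) to −0.5 (most disfavored).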

Sequence	binding signal [E-score]
AACAGTAG	0.362
AATGTAAC	0.166
ACTATATA	0.437
AATAATAT	0.321
AGTAGAAA	0.448
AAGAGAGC	-0.136
ACTACAAT	0.329
TAAATATA	0.378
ATAGTAAT	0.396
TAGACGAA	-0.0468
AAAAATGT	0.129
GAAATACC	0.289
ATCGTAGC	-0.0487
GAGCTTAC	-0.189
AAGTGTCG	0.0859
ACACTACC	-0.0628
GACTACGA	0.0584
ACTACTAA	0.379
CACATGTA	0.162
TACACATA	0.203
CTATATTC	0.274
AATTACAG	0.249
CGTACTAC	0.305
ATGTACTC	0.178
AAACATAT	0.276

Sequence	binding signal [E-score]
AGGAACCA	0.128
ATCCCGTC	-0.181
ACTATAGT	0.411
AAACTTCA	0.0505
CAATGTTA	0.195
ATAATTTA	0.354
CTATTTAC	0.349
ACATACTA	0.305
CTTAGTTA	0.189
AATAGTTA	0.32
GGTATCTA	0.23
TACAATAA	0.108
AGATTCTA	0.356
CCCGCTAC	-0.0971
AAATAGGT	0.314
TAGTAGCA	0.316
CTATTATA	0.329
TACCGGAA	-0.0058
ACATGTAC	0.331
ACTGACAT	-0.113
GATCTACA	0.29
GTTATGTA	0.292
AAAACTAG	0.364
AAACTAGT	0.445
AACTAGGG	-0.0014

Sequence	binding signal [E-score]
GGGGCTAA	-0.0896
GTAGTATA	0.428
AATCTGTG	-0.0756
AGGCACAT	-0.0618
ACTACGAA	0.163
AGTAAAAA	0.341
GACTACTA	0.373
GTAGTAAC	0.307
ATTTATGG	0.174
ACATAGAG	-0.0925
AGATGTAA	0.191
AATTGTAC	0.211
GAATAATA	0.349
CACAGGTA	-0.0357
ATATCGTA	0.263
AAGGTAGG	-0.00436
AAATAGTT	0.406
ATTTACTG	0.319
ACCAGGCG	-0.1
AACTATTA	0.444
CATCATAG	0.00873
AGCTTTCG	-0.16
ATTATACC	0.228
TAATTCTA	0.331
AACTATCA	0.369

Sequence	binding signal [E-score]
GTAGCTAC	0.428
GGTAGCGA	0.0646
AATAGCTG	0.186
ATATTGTG	0.214
AATTGGTA	0.331
AGCTTCTG	-0.0648
AGAGTTTC	-0.0267
CACATTAG	0.175
CATCTGAA	-0.0216
ACTAAAAT	0.397
TAAGTACA	0.35
GAATTTAA	0.124
CTATAATC	0.222
GACCGGAA	-0.0227
CCAAACCA	-0.102
AGTGGATG	-0.131
GACTCGTA	-0.148
GCGTCCGA	-0.026
ATTAGTAA	0.303
GAATAGTA	0.325
AGAGTAGC	0.0737
ATGATATG	0.226
AAAATAGT	0.404
AAGATGAG	0.0366
ACAGTTGA	0.152

Sequence	binding signal [E-score]
AAACTAGC	0.337
GGTAGCTA	0.357
AAACTATT	0.448
ATTTTCTA	0.379
ACATCTTC	0.0581
ATTCTATA	0.224
CACTAGTA	0.253
GTGCGGGA	-0.196
ACGACCGT	0.00992
TCAGCCCA	-0.191
ATAAAATG	0.246
CTTATACA	0.263
AGCTCGTC	-0.149
ATGTGCCA	-0.163
AATGTATC	0.187
ACTAAATC	0.35
AACATGTA	0.237
ATAGTTAC	0.254
AAAAACTC	0.113
CGGTCGTA	0.261
AATAAAAC	0.228
ACTACTGA	0.269
CATCTATC	0.201
ACTCATCG	0.0111
CAAACTAG	0.287

Sequence	binding signal [E-score]
CGTTATCA	0.165
TCAAGGAA	-0.0876
AAATCTAT	0.4
TCTAATAA	0.105
AGGTAGTC	0.0784
AGTATCTG	0.198
ACAGATAC	0.252
TGGCAAAA	0.122
ACTAATAG	0.292
AGCAGTCC	-0.0761
AGTACTGG	0.0209
AGTCTGGG	-7.1e-05
CGATAGTA	0.382
ATATAATC	0.201
TAATAATA	0.424
ACTAGAAA	0.4
GGTTATAA	0.0781
CATGTACA	0.317
AGATATCA	0.0773
ATACTAAA	0.39
ATTATACA	0.333
AGGAAGGA	-0.123
CGCTGCAA	-0.0879
CTAAGATA	0.213
ATGCGCGG	-0.168

Sequence	binding signal [E-score]
CATTCTAG	0.202
AACCGCGA	-0.00712
AATCTAAC	0.199
ATAGTTTC	0.292
ATTCAGTC	0.00215
AAACAGCC	-0.174
GTTTAGTA	0.31
CTATATAG	0.413
GTACCTAA	0.155
ATATGTTC	0.238
AAATATAG	0.22
AGTAGCAA	0.277
AACTCTCT	0.0603
AGCGGGAG	-0.145
GAATTACA	0.275
TACAGTCA	0.144
ATAATTGC	0.26
ATTTTTAC	0.328
ATCCTGTA	0.176
CAGCCCTG	-0.157
CTAGATAA	0.3
ATAGTTGC	0.306
GATTTCAA	0.0221
AATTGCTA	0.328
TACTAGTA	0.433

Sequence	binding signal [E-score]
GAAGCTGA	0.014
TAGCACTA	0.191
GGACGGAA	-0.113
CTAGTACA	0.265
AATAGATA	0.32
ATTAATAC	0.335
CCCTTGAC	-0.132
GAATTCAC	0.074
CGTCCTTA	0.175
CATATCTC	0.0436
CCTAGTAA	0.145
GAAACTAC	0.46
ATACTAAT	0.321
GGCGACAC	-0.0519
AAACTACG	0.387
ACAACCAA	0.0769
CATACAAA	0.219
TAACCGTA	0.169
ACGTGGGG	-0.173
ATCTATCA	0.451
ACATATTG	0.232
GCTCGGTA	0.0228
ATGTATAA	0.364
TAGAACTA	0.368
GGAAAATA	0.331

Sequence	binding signal [E-score]
ACATCTAG	0.323
CACTACTA	0.344
AATTTAAT	0.321
GCTCGAGC	-0.176
GTATATCA	0.216
CTTTATAC	0.227
CATGGAAA	0.0212
CGCTAGTC	-0.137
CCAAACGG	-0.0693
AAGGCGAT	-0.0931
GTTAATTA	0.19
AAGTAAAG	0.104
AATAACGA	0.169
GTGCAAAA	0.0465
AACATCGA	0.134
TAATGTAA	0.357
AGTTCTAT	0.242
TTACTAAA	0.335
AATATAGT	0.337
CATAGAAA	0.105
ACAGATTA	0.0434
CGCCGTTC	-0.164
AAAGATAC	0.0421
TATAGTGA	0.199
AAATAGAC	0.0478

Sequence	binding signal [E-score]
AAATTAAA	0.205
GAACCGAA	0.00912
AATGGTAT	0.328
GACAAGGC	-0.188
ACTACTTA	0.415
GACTACTC	0.127
TACTGCTA	0.334
AGATATCC	0.00982
CCAGAAAG	-0.066
ACTCCAGC	0.114
TGACTAAA	0.0396
GAGTAAAA	0.269
ATCTACCC	0.22
CTATAATA	0.34
GATATAGC	0.0553
CCTAGTAC	0.0475
GTTGGCTA	0.0528
ATGGTATA	0.353
CGTATTTA	0.318
TCATGGAA	-0.0558
ACGTTGAT	0.0039
ACATTCCC	-0.0621
ATCAACCA	-0.0125
ATCTATAG	0.295
CCACTTAG	-0.0775

Sequence	binding signal [E-score]
TAGCAGAA	0.073
AGGGTCGC	-0.122
ACGTTTTC	0.12
AAATATTG	0.286
GCGCAATA	0.0439
ACTTTCTA	0.386
ACCACAGA	0.0469
ATTTCTAC	0.353
ATATAGCC	0.135
CGTGGTAG	0.206
ATTGACCG	-0.00184
AGACTACC	0.268
CCAGGTAG	0.0315
ATTCCGGG	-0.0619
AATACTAG	0.34
CTGCTCCA	-0.00585
ATTTAGTA	0.4
ATAGGGAC	-0.176
ATGTATAG	0.264
AAGCAAGC	-0.165
ACGTTCGG	0.0487
CTAATTCC	0.159
AAGAATCT	0.0962
ACACACCC	-0.0492
ATACTACC	0.379

Sequence	binding signal [E-score]
AACTACTT	0.392
ATTTATAA	0.294
GATATACA	0.175
TCTACCCA	0.234
GCGGGAGA	-0.111
GACAAGTA	0.226
CGCCTACG	-0.0439
GGAAAACA	-0.00212
ATCAAAAT	0.231
GCTTCACA	-0.0519
TACCGATA	0.339
CTGGCCCC	-0.197
ATTTAATG	0.105
GAGTCCTA	-0.119
ACTGCCCT	-0.164
GGTAAAAA	0.379
ACTTAAGA	-0.12
ACATTTAC	0.315
CATCGGAC	0.0521
ATTACCAC	0.181
GCTCGTCA	-0.151
GAACTATC	0.261
AATTATAA	0.274
AATTCGAT	0.215
CGTACTTA	0.23

Sequence	binding signal [E-score]
ATGACGTA	-0.0485
ATATATGA	0.329
ATAGCTAC	0.31
TAAAACTA	0.334
AATAGATT	0.352
CTAGCTAC	0.163
ACCTAACT	0.128
GACTACAC	-0.000838
ATAATACA	0.242
GTGGCAAA	0.0701
GAAATTAA	0.278
TGAGGTAA	0.126
ACGTGGCG	-0.166
CGTAGTAG	0.223
ACGGGACT	0.158
GGCGACTA	-0.103
CCTTATTA	0.0213
TCATAGGA	0.154
CTAGATAC	0.204
GTAAGATA	0.229
ATAATATG	0.244
AACTACAC	0.33
CGAGTAGC	-0.0476
CTTCTAGC	0.138
GGCATACC	0.00482

Sequence	binding signal [E-score]
CTTATTTA	0.184
GATAAGTA	0.238
GTATATAC	0.43
ACGCGCAT	-0.158
CTATATAC	0.376
ATATACTC	0.293
AAACTATA	0.398
AAATTATT	0.296
GGTAAAGA	0.177
AACTACAT	0.364
AGTGATGA	0.024
AAATTTAA	0.299
CGCACTGC	0.0347
ACGTCCTG	-0.0421
CGCGATTA	0.0183
CAGTAAAA	0.188
AACCGGTA	0.182
AATACTAT	0.35
TCATTCCA	-0.0328
TAACTCCA	0.0761
ATTATTAG	0.325
CTAATTAC	0.382
